Records with an inconclusive call do not appear. Calls of active or inactive are those of the source. Calls follow the shape of the dose curve; as a rule, active = well fitted inhibition curve with a large enough effect; inconclusive = small, poorly fitted or top-dose-only effect; inactive = flat fitted curve, though single readings scatter.

Common to all, as to experiment: qHTS profiling for inhibitors of Plasmodium falciparum proliferation (AID 504749); also: nearly all actives have a fitted effect of over 60% in size
What all share (settings): P. falciparum in erythrocytes, SYBR Green DNA, 72 h; series mostly up to 12.8 µM
In general terms: qHTS replaces the single test concentration by a dilution series.

The test system of one test is AA1029. In a few lines:
(§1)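 P. falciparum-infected erythrocytes (0.3% parasitemia, 2.5% hematocrit final) were exposed to compounds for 72 h at 37 C in 5% CO2, then lysed with SYBR Green buffer overnight at room temperature; parasite DNA fluorescence was normalized to artemisinin and DMSO controls.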

The subject of another test is ATS95. A digest of the protocol:
as §1

A further test concerns CP192. In a few lines:
as §1

A further test concerns CP201. A digest of the protocol: as §1
The test system of the next test is CP211. A digest of the protocol:
as §1

In the next test the test system is CP260. A digest of the protocol:
as §1

Another test has as its system CP262. A digest of the protocol: as §1
Another test relates to CP266. A digest of the protocol:
as §1

The test system of the next test is CP269. A digest of the protocol: as §1
A further test relates to CP286. A digest of the protocol:
as §1

The test system of another test is CP291. A digest of the protocol: as §1
A further test deals with CP305. In a few lines:
as §1

Another test concerns CP325. A digest of the protocol:
as §1

A further test relates to DIV14. In a few lines: as §1
A further test concerns DIV30. In a few lines:
as §1

Another test has as its system Dd2. In a few lines:
as §1

The subject of a further test is ICS. In a few lines:
as §1

A further test deals with P93_24. A digest of the protocol:
as §1

The next test has as its system PC15. In a few lines: as §1
A further test deals with TAB165. A digest of the protocol:
as §1
Potency is read from the fitted curve at half-maximal effect.

As for `CCN[C@@H]1CN(CCCOC)S(=O)(=O)c2sc(S(N)(=O)=O)cc21`, the Potency entry with AA1029, with ATS95, with CP192, in the test on CP201, in the test with CP211 and in the test on CP260 was “inactive” each time. In addition, the Potency entry in the test with CP262, with CP266, with CP269, in the test with CP286, in the test with CP291 and in the test with CP305 was “inactive” throughout. Moreover, the Potency result in the test with CP325, in the test with DIV14, with DIV30, in the test with Dd2, with ICS and with P93_24 was “inactive” each time. Moreover, the Potency result in the test with PC15 and in the test on TAB165 was “inactive” in each case.

Turning to `CO[C@H]1[C@H](O[C@H]2O[C@@H](C)[C@@H](O[C@@H]3C[C@](C)(O)[C@H](O)[C@H](C)O3)[C@@H](N(C)C)[C@@H]2O)[C@@H](CC=O)C[C@@H](C)[C@@H](O[C@H]2CC[C@H](N(C)C)[C@H](C)O2)/C=C\C=C/C[C@@H](C)OC(=O)C[C@H]1O`, the Potency entry in the test with CP192, in the test on CP201, in the test on DIV14, in the test on DIV30, in the test on Dd2 and with PC15 was “inactive” throughout. The Potency result in the test with TAB165 was “inactive”.

Regarding `CC[C@H]1NC(=O)c2cc(S(N)(=O)=O)c(Cl)cc2N1`, the Potency entry in the test with AA1029, in the test with ATS95, in the test with CP192, in the test on CP201, in the test on CP211 and in the test with CP260 was “inactive” throughout. The Potency result in the test with CP262, with CP266, in the test on CP269, in the test on CP286, in the test on CP291 and in the test on CP305 was “inactive” each time. Moreover, the Potency entry in the test on CP325, in the test on DIV14, with DIV30, with Dd2, in the test with ICS and in the test on P93_24 was “inactive” each time. The Potency entry with PC15 and in the test on TAB165 was “inactive” in each case.

Consider `CN[C@H]1[C@H](O)[C@@H](O[C@@H]2[C@H](O)[C@@H](O[C@H]3OC(CN)=CC[C@H]3N)[C@@H](N)C[C@H]2N)OC[C@@]1(C)O`, for which the Potency result in the test with AA1029, in the test with ATS95, in the test on CP192, in the test on CP201, in the test with CP211 and in the test on CP260 was “inactive” throughout. Further, the Potency entry with CP262, in the test on CP266, with CP269, in the test on CP286, in the test with CP291 and with CP305 was “inactive” throughout. The Potency result in the test on CP325, in the test with DIV14, with DIV30, in the test on Dd2, in the test with ICS and in the test with P93_24 was “inactive” each time. Further, the Potency entry with PC15 and in the test on TAB165 was “inactive” in each case.

Consider `O[C@@](CCN1CCCC1)(c1ccccc1)C1CCCCC1`, for which the Potency result in the test with CP192, in the test on CP260, with CP262, in the test on CP266, in the test with CP269 and in the test with CP286 was “inactive” in each case. Besides, in the test with CP291, the Potency result is “inactive”. Also, the Potency in the test with DIV14 is 2.87 µM (active).

Consider `Clc1ccc(CC[C@H](Cn2ccnc2)Sc2c(Cl)cccc2Cl)cc1`, for which the Potency in the test with CP291 is 5.73 µM (active); with DIV14 it was 3.22 µM (active); in the test on DIV30 it was 5.73 µM (active); in the test on Dd2, 3.55 µM (active); with ICS it was 1.41 µM (active); with P93_24, 2.24 µM (active). In addition, the Potency in the test with TAB165 is 1.26 µM (active).

In the case of `CC(=O)O[C@H]1C[C@@]2(C)[C@H](C[C@@H](O)[C@H]3[C@@]4(C)CC[C@@H](O)[C@@H](C)[C@H]4CC[C@@]32C)C1=C(CCC=C(C)C)C(=O)O`, the Potency entry in the test on AA1029, in the test with ATS95, in the test on CP192, in the test with CP201, with CP211 and in the test on CP260 was “inactive” throughout. Further, the Potency entry with CP262, in the test on CP266, in the test with CP269, in the test on CP286, in the test with CP291 and in the test on CP305 was “inactive” in each case. The Potency result in the test with CP325, with DIV14, in the test on DIV30, in the test with Dd2, with P93_24 and in the test on PC15 was “inactive” each time. Also, the Potency result in the test on TAB165 was “inactive”.

As to `Cc1ncc([N+](=O)[O-])n1C[C@H](O)CCl`, the Potency entry in the test with AA1029, with ATS95, with CP192, in the test with CP201, in the test on CP211 and in the test with CP260 was “inactive” in each case. The Potency entry in the test with CP262, with CP266, in the test on CP269, with CP286, in the test on CP291 and in the test on CP305 was “inactive” each time. For the same molecule, the Potency entry in the test on CP325, with DIV14, in the test with DIV30, with Dd2, in the test with ICS and in the test on P93_24 was “inactive” in each case. The Potency result in the test with PC15 and in the test on TAB165 was “inactive” each time.

With `CO[C@@H]1C[C@H](O[C@H]2[C@@H](C)[C@H](O[C@@H]3O[C@@H](C)C[C@@H](N(C)C)[C@@H]3OC(C)=O)[C@H](C)C[C@]3(CO3)C(=O)[C@H](C)[C@H](OC(C)=O)[C@H](C)[C@H](C)OC(=O)[C@@H]2C)O[C@H](C)[C@@H]1OC(C)=O`, the Potency entry in the test on AA1029, in the test on ATS95, with CP192, in the test on CP201, in the test on CP211 and in the test with CP260 was “inactive” throughout. The Potency entry in the test with CP266, with CP269, in the test with CP286, in the test on CP291, with CP305 and in the test on CP325 was “inactive” throughout. Besides, the Potency entry with DIV14, in the test on DIV30, in the test on Dd2, with ICS, in the test with P93_24 and in the test with PC15 was “inactive” each time. Further, in the test with TAB165, the Potency entry was “inactive”.

As for `COc1ccccc1OC[C@H](O)CO`, the Potency result in the test with AA1029, in the test on ATS95, in the test on CP192, with CP201, in the test with CP211 and in the test on CP260 was “inactive” throughout. The Potency result in the test on CP262, in the test with CP266, in the test with CP269, with CP286, in the test on CP291 and with CP305 was “inactive” in each case. For the same molecule, the Potency result in the test on CP325, with DIV14, in the test on DIV30, in the test with Dd2, in the test on ICS and with P93_24 was “inactive” throughout. For the same molecule, the Potency result in the test with PC15 and with TAB165 was “inactive” in each case.

Consider `CC(=O)OCC(=O)[C@@]12OC(C)(C)O[C@@H]1C[C@H]1[C@H]3C[C@H](F)C4=CC(=O)C=C[C@@]4(C)[C@]3(F)[C@H](O)C[C@@]12C`, for which the Potency entry with AA1029, with ATS95, with CP192, with CP201, in the test with CP211 and with CP260 was “inactive” in each case. In addition, the Potency result with CP262, in the test with CP266, in the test with CP269, in the test with CP286, in the test on CP291 and in the test on CP305 was “inactive” in each case. Further, the Potency result with CP325, in the test with DIV14, with DIV30, in the test on Dd2, with ICS and in the test with P93_24 was “inactive” each time. The Potency result with PC15 and in the test with TAB165 was “inactive” in each case.

Consider `NC[C@@H]1O[C@@H](O[C@H]2[C@H](O)[C@H](O[C@@H]3O[C@H](CO)[C@@H](O)[C@H](N)[C@@H]3O)[C@@H](N)C[C@H]2N)[C@H](N)C[C@@H]1O`, for which the Potency result in the test with AA1029, with ATS95, with CP192, with CP201, in the test on CP211 and in the test with CP260 was “inactive” each time. The Potency entry with CP262, with CP266, in the test with CP269, in the test on CP286, in the test with CP291 and in the test with CP305 was “inactive” throughout. Further, the Potency result in the test on CP325, with DIV14, with DIV30, with Dd2, in the test with ICS and in the test with P93_24 was “inactive” throughout. In addition, the Potency entry in the test on PC15 and in the test with TAB165 was “inactive” in each case.

Turning to `CCCCC[C@H](O)/C=C\[C@@H]1[C@H](O)CC(=O)[C@@H]1CCCCCCC(=O)O`, the Potency result in the test with AA1029, with ATS95, in the test on CP192, with CP201, with CP211 and with CP260 was “inactive” each time. For the same molecule, the Potency entry with CP262, in the test on CP266, with CP269, with CP286, in the test on CP291 and with CP305 was “inactive” in each case. For the same molecule, the Potency result in the test with CP325, with DIV30, in the test on Dd2, in the test with PC15 and with TAB165 was “inactive” throughout. Besides, in the test with ICS, the Potency was 3.55 µM (active).

The values are drawn from PubChem BioAssay (NCATS).
